Among the data in PubChem BioAssay (NCI) are growth values, retold here.

Among the test systems are NCI-H23 lung; NCI-H226 lung; NCI-H322M lung; HOP-62 NSCLC; NCI-H460 lung; HOP-92 NSCLC; NCI-H522 lung; A549/ATCC NSCLC; 786-0 renal; COLO 205 colon; DU-145 prostate; K-562 leukemia; MALME-3M melanoma; MDA-MB-231 breast; RXF 393 renal; SF-268 CNS; SF-295 CNS; SF-539 CNS; UACC-257 melanoma; M14 melanoma.
What all share (test): NCI-60 one-dose screen, 48 h (100 = growth as untreated, 0 = no growth, -100 = all killed)
Common to all, as to conditions: 10 µM unless noted

About 83,000 compounds went through this panel and 20% of them were active in at least one assay; those are over-represented in the sample as a whole.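 Each cell line was grown in a 96-well plate and treated with one concentration of compound for 48 hours. Values below 10 were considered active.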 Values without a mark were called inactive. Active and inactive are the calls of the source.

In the case of `Nc1cc2ccccc2c(O)c1O`, the growth is 54% in the test on NCI-H23 lung; 81.2% in the test with NCI-H226 lung; 89.1% in the test with NCI-H322M lung; 76.9% in the test on HOP-62 NSCLC; 86.9% in the test with NCI-H460 lung; 83.9% in the test with HOP-92 NSCLC. Also, the growth is 45.3% with NCI-H522 lung; 96.9% in the test with A549/ATCC NSCLC; -32.2% (active) in the test with 786-0 renal; 56.5% in the test on COLO 205 colon; 92.7% in the test on DU-145 prostate; 5.25% (active) in the test on K-562 leukemia. Also, the growth in the test on MALME-3M melanoma was -39% (active); in the test with MDA-MB-231 breast, -19.9% (active); in the test on RXF 393 renal, -52.5% (active); in the test with SF-268 CNS it was 53.6%; in the test with SF-295 CNS, 85%; in the test with SF-539 CNS, 16.2%. Moreover, the growth is 89.4% with UACC-257 melanoma and 93.3% in the test on M14 melanoma.

In the case of `Oc1cccc(CNC2CCCCC2)c1`, the growth with NCI-H23 lung was 107%; with NCI-H226 lung it was 102%; in the test with NCI-H322M lung, 129%; with HOP-62 NSCLC, 111%; with NCI-H460 lung, 116%; with HOP-92 NSCLC, 97.5%. Moreover, the growth with NCI-H522 lung was 90.4%; in the test with A549/ATCC NSCLC, 101%; with 786-0 renal, 102%; in the test on COLO 205 colon it was 120%; with DU-145 prostate, 119%; in the test on K-562 leukemia, 101%. The growth is 129% with MALME-3M melanoma; 102% in the test with MDA-MB-231 breast; 114% with RXF 393 renal; 103% with SF-268 CNS; 120% with SF-295 CNS; 106% with SF-539 CNS. Further, the growth with UACC-257 melanoma was 119%.

Consider `O=C1C=Cc2ccccc2/C1=C/c1[nH]c(=O)[nH]c1O`, for which the growth in the test on NCI-H23 lung is 51.7%; with NCI-H226 lung it was 45.2%; with NCI-H322M lung it was 57.8%; in the test on HOP-62 NSCLC, 41.3%; in the test on NCI-H460 lung, 84.8%; in the test on HOP-92 NSCLC it was 45.9%. Also, the growth with NCI-H522 lung is -17.7% (active); in the test with A549/ATCC NSCLC, 82%; in the test on 786-0 renal it was 27.6%; in the test with COLO 205 colon it was 34.3%; in the test on DU-145 prostate, 54.5%; in the test with K-562 leukemia, 26%. The growth with MALME-3M melanoma was 23.5%; in the test with MDA-MB-231 breast, 62.6%; in the test on RXF 393 renal, 34.2%; in the test with SF-268 CNS it was 55.2%; with SF-295 CNS it was 28.9%; with SF-539 CNS, 17.6%. Further, the growth with UACC-257 melanoma was 2.03% (active); in the test with M14 melanoma, 22.3%.

Consider `CCC1CCC(C)NC1` (configuration not stated), for which the growth in the test with NCI-H23 lung is 91.3%; in the test with NCI-H226 lung it was 93.4%; in the test with NCI-H322M lung, 108%; in the test on HOP-62 NSCLC, 101%; in the test with NCI-H460 lung it was 99.7%; in the test with HOP-92 NSCLC, 87.3%. Besides, the growth with NCI-H522 lung is 99.2%; with A549/ATCC NSCLC, 105%; in the test on 786-0 renal, 102%; in the test on COLO 205 colon it was 103%; in the test on DU-145 prostate, 107%; in the test with K-562 leukemia, 102%. The growth in the test on MALME-3M melanoma was 102%; with MDA-MB-231 breast, 120%; in the test with RXF 393 renal, 107%; in the test on SF-268 CNS, 102%; in the test with SF-295 CNS it was 92.1%; in the test with SF-539 CNS, 99.7%. For the same compound, the growth is 96% in the test on UACC-257 melanoma and 95.2% in the test with M14 melanoma.

In the case of `COc1cc(C(=O)O)c(O)c(C(C)(C)C)c1`, the growth in the test with NCI-H23 lung was 102%; in the test with NCI-H226 lung, 102%; in the test on NCI-H322M lung it was 107%; with HOP-62 NSCLC it was 104%; in the test on NCI-H460 lung, 105%; with HOP-92 NSCLC it was 88.2%. Moreover, the growth in the test with NCI-H522 lung was 106%; with A549/ATCC NSCLC, 102%; in the test on 786-0 renal it was 101%; with COLO 205 colon it was 107%; with DU-145 prostate, 106%; in the test on K-562 leukemia, 101%. Moreover, the growth with MALME-3M melanoma is 102%; with MDA-MB-231 breast it was 103%; in the test with RXF 393 renal, 117%; in the test with SF-268 CNS, 105%; in the test on SF-295 CNS it was 102%; in the test with SF-539 CNS, 102%. The growth in the test on UACC-257 melanoma was 97.9%.

As for `CCOC(=O)N[C@H]1CCc2cc(OC)c(OC)c(OC)c2-c2ccc(SC)c(=O)cc21`, the growth is 27.4% with NCI-H23 lung; -7.68% (active) in the test on NCI-H226 lung; 30.7% in the test with NCI-H322M lung; 30.1% in the test on HOP-62 NSCLC; 2.01% (active) in the test with NCI-H460 lung; 29.4% with HOP-92 NSCLC. For the same compound, the growth with NCI-H522 lung is -8.99% (active); with A549/ATCC NSCLC, 17.3%; in the test with 786-0 renal, 15.6%; in the test with COLO 205 colon it was -4.99% (active); in the test on DU-145 prostate, 0.871% (active); in the test on K-562 leukemia, 9.44% (active). For the same compound, the growth in the test on MALME-3M melanoma was 51.4%; with MDA-MB-231 breast, -22% (active); in the test with RXF 393 renal it was 10.7%; in the test on SF-268 CNS, 23%; in the test with SF-295 CNS it was 3.33% (active); with SF-539 CNS, -21.9% (active). The growth in the test on UACC-257 melanoma was 71%; in the test with M14 melanoma it was 4.1% (active).

In the case of `C=CC(=O)OC1CCC(C(C)(C)CC)CC1` (configuration not stated), the growth with NCI-H23 lung is 108%; in the test on NCI-H226 lung, 106%; with NCI-H322M lung, 110%; in the test on HOP-62 NSCLC, 103%; in the test with NCI-H460 lung it was 105%; in the test with HOP-92 NSCLC it was 115%. Besides, the growth with NCI-H522 lung is 100%; in the test with A549/ATCC NSCLC, 109%; with 786-0 renal it was 105%; in the test with COLO 205 colon, 105%; in the test with DU-145 prostate, 113%; with K-562 leukemia it was 109%. Moreover, the growth in the test on MALME-3M melanoma is 110%; with MDA-MB-231 breast, 106%; in the test with RXF 393 renal it was 113%; with SF-268 CNS, 102%; in the test on SF-295 CNS, 120%; with SF-539 CNS, 105%. Besides, the growth was 115% with UACC-257 melanoma and 107% with M14 melanoma.

For `COc1ccc(C)cc1NC(=O)SC(C)C`, the growth was 102% [100 µM] with NCI-H23 lung; 89.6% [100 µM] with NCI-H226 lung; 104% [100 µM] in the test on NCI-H322M lung; 97% [100 µM] in the test on HOP-62 NSCLC; 103% [100 µM] in the test on NCI-H460 lung; 103% [100 µM] with HOP-92 NSCLC. Further, the growth is 88.7% [100 µM] in the test with NCI-H522 lung; 104% [100 µM] in the test on A549/ATCC NSCLC; 102% [100 µM] with 786-0 renal; 132% [100 µM] with COLO 205 colon; 103% [100 µM] with DU-145 prostate; 92.5% [100 µM] in the test on K-562 leukemia. Further, the growth with MALME-3M melanoma is 98.8% [100 µM]; in the test with MDA-MB-231 breast, 92.1% [100 µM]; with RXF 393 renal, 102% [100 µM]; in the test on SF-268 CNS, 97.3% [100 µM]; in the test on SF-295 CNS, 105% [100 µM]; in the test on SF-539 CNS, 97.6% [100 µM]. Moreover, the growth in the test with UACC-257 melanoma was 98.8% [100 µM].
